Reference: PubChem BioAssay (NCATS)
Inconclusive results are not listed. Active and inactive are the calls of the source. Calls come from the whole dose curve; as a rule, active = well fitted inhibition curve with a large enough effect; inconclusive = small, poorly fitted or top-dose-only effect, or effect the other way; inactive = flat fitted curve, though single readings scatter.

What follows are compounds tested against D(1A) dopamine receptor (Homo sapiens) (UniProt P21728) (assay: HTS Assay for Allosteric Agonists of the Human D1 Dopamine Receptor: Primary Screen for Antagonists (AID 488983;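 note: calcium flux response to an EC80 dopamine challenge measured with no-wash dye; nearly all actives have a fitted effect of over 65% in size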)). Conditions: D1 receptor cell assay, antagonist mode, qHTS titration; series mostly up to 41.8 µM.
D(1A) dopamine receptor (Homo sapiens), sequence (P21728 whole entry, looked up): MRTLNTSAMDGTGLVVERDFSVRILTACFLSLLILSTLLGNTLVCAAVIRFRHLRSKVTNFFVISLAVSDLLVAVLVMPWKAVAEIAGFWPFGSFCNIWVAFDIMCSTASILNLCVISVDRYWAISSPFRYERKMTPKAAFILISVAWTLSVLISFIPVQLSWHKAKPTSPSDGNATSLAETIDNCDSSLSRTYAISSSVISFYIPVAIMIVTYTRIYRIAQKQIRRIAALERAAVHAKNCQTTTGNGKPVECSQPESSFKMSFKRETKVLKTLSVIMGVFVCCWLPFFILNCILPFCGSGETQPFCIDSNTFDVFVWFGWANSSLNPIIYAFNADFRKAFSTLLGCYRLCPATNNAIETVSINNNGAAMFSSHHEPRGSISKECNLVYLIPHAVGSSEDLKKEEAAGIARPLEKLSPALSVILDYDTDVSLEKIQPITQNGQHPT
How it was run: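 Kinetic fluorescence at 1 cycle/sec tracked intracellular calcium in force-coupled, tetracycline-inducible HEK293 T-REx D1 cells. Loss of response to an EC80 dopamine dose, given 180 s after compound, marked antagonists.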

Compound | outcome
COc1ccc2cc([S+]([O-])Cc3ncc(C)c(OC)c3C)nc2c1 | inactive
O=c1[nH]c(=O)n([C@H]2C[C@@H](O)[C@@H](CO)O2)cc1C=CBr | inactive
CN[C@H](CC(C)C)C(=O)N[C@H]1C(=O)N[C@@H](CC(N)=O)C(=O)N[C@@H]2C(=O)N[C@H]3C(=O)N[C@H](C(=O)N[C@H](C(=O)O)c4cc(O)cc(O)c4-c4cc3ccc4O)[C@H](O)c3ccc(c(Cl)c3)Oc3cc2cc(c3O[C@@H]2O[C@H](CO)[C@@H](O)[C@H](O)[C@@H]2O[C@H]2C[C@](C)(N)[C@H](O)[C@H](C)O2)Oc2ccc(cc2Cl)[C@H]1O | inactive

These compounds were tested against ATP-dependent 6-phosphofructokinase (Trypanosoma brucei brucei) (UniProt O15648) (assay: qHTS Assay to Find Inhibitors of T. brucei phosphofructokinase: hit validation (AID 492961;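 note: luminescence reports ADP formed as PFK phosphorylates fructose-6-phosphate with ATP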)). Conditions: T. brucei PFK, ADP-Glo luminescence; series mostly up to 51.4 µM.
ATP-dependent 6-phosphofructokinase (Trypanosoma brucei brucei), sequence (O15648 whole entry, looked up): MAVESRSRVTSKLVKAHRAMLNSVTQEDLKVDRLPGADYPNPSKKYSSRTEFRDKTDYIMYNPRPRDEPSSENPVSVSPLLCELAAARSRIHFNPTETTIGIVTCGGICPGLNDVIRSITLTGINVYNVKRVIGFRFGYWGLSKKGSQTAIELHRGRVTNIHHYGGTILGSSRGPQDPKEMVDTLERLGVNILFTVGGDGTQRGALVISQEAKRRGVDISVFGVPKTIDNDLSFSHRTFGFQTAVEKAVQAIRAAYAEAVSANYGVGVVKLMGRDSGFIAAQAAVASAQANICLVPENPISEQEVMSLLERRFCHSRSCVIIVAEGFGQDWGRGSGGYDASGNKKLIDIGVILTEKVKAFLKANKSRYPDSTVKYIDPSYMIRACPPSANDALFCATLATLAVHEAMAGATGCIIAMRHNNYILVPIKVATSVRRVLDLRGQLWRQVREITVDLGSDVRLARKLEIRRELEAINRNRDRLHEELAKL
How it was run: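 Percent activity derived from corrected luminescence, normalized between 0x and 1x enzyme controls, then fitted to concentration-response curves. Conditions: 1.25 nM PFK, 0.1 mM ATP, 0.5 mM F6P, 45 min RT.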

Compound | outcome
CCC(C(=O)O)C1CCC(C)C(C(C)C(O)C(C)C(=O)C(CC)C2OC3(C=CC(O)[C@@]4(CC[C@](C)(C5CC[C@@](O)(CC)C(C)O5)O4)O3)C(C)CC2C)O1 (some centres undefined) | inactive
COc1ccc([C@@H]2CNC(=O)C2)cc1OC1CCCC1 | inactive
COc1ccc2c(c1OC)C(=O)OC2[C@H]1c2c(cc3c(c2OC)OCO3)CCN1C (some centres undefined) | inactive
Nc1nc2c(c(=O)[nH]1)N(C=O)[C@H](CNc1ccc(C(=O)N[C@@H](CCC(=O)O)C(=O)O)cc1)CN2 | inactive
OCC(O)C(O)C(O)CO (centres undefined) | inactive
CCCCCCCCCCCC(CC1OC(=O)C1CCCCCC)OC(=O)C(CC(C)C)NC=O (centres undefined) | inactive
